Source: PubChem BioAssay AID1460 (National Center for Advancing Translational Sciences (NCATS), 2008)
Among all 270,000 compounds or so, about 5,800 (2.1%) were called active. Entries that show only a call come without a potency. Another 16% or so got no clear call; they are omitted. Calls come from the whole dose curve; as a rule, active = well fitted inhibition curve with a large enough effect; inconclusive = small, poorly fitted or top-dose-only effect; inactive = flat fitted curve, though single readings scatter. This excerpt belongs to a sample that is enriched for actives. The source holds several records for some structures; these can differ, active in one and inactive in another.

Molecular target: Microtubule-associated protein tau (Homo sapiens) (UniProt P10636)
Assay: qHTS for Inhibitors of Tau Fibril Formation, Thioflavin T Binding; note: nearly all actives have a fitted effect of over 55% in size
Details: recombinant tau K18 P301L (four-repeat tau fragment), heparin-induced fibrillization, ThT fluorescence; series mostly up to 57.4 µM
How it was run: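 Heparin-induced (20 uM) aggregation of recombinant human K18 P301L tau, 15 uM unlabeled with 0.24 uM labeled, pH 7 acetate buffer, 6 hr at 37 C with compound. Fibrils quantified by 30 uM ThT fluorescence after 1 hr ambient incubation.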
Potency is the fitted concentration of half-maximal effect.

Chain of Microtubule-associated protein tau (Homo sapiens) (P10636 561-689 P618L limits assumed): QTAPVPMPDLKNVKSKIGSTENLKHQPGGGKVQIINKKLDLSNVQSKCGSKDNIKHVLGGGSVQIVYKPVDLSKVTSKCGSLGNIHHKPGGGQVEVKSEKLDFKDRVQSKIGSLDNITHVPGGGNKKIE

SMILES | Potency | activity, negative = inhibition
COc1ccc(N2CCN(S(=O)(=O)c3ccc(-c4coc(C)n4)cc3)CC2)cc1 | inactive | 
COc1ccc(C(=O)c2oc3ccccc3c2NC(=O)COc2cccc(C)c2)cc1 | inactive | 
COc1ccc(Cl)cc1C(=O)Nc1ccc(N(C)C(C)=O)cc1 | inactive | 
O=c1c(O)c(Br)ccc2c(Br)c(O)c(O)c(O)c12 | 3.55 µM (active) | 
COc1ccc(CNC(=O)CSc2nc3ccccc3nc2Cc2ccccc2)cc1 | inactive | 
COc1ccc(C2CC(=O)N(Cc3ccccc3C)c3c2c(C)nn3-c2nc(C)cc(C)n2)c(OC)c1 (stereo unspecified) | inactive | 
COC(=O)CCCC1=CC2=CC(=O)C(C)(OC(=O)c3cccs3)C(=O)C2=CN1c1ccc(CO)cc1 (stereo unspecified) |  | -2.21% [at 11.5 µM] (inactive)
O=C(CSc1ccc(/C=N/NC(=O)c2cccc(F)c2)o1)Nc1ccccc1 | inactive | 
CCc1nc2onc(C)c2c(=O)n1CC(=O)O | inactive | 
Cc1c(/C=N/N2C(=O)C3C4C=CC(C4)C3C2=O)c2ccccc2n1C (stereo unspecified) | inactive | 
COc1ccc(CCNC(=O)c2cc3cccc4c3n2CC(C)S4)c(OC)c1OC (stereo unspecified) | inactive | 
COC(=O)CCCC1=CC2=CC(=O)C(C)(OC(=O)c3cccs3)C(=O)C2=CN1CC(C)C (stereo unspecified) |  | -12.7% [at 11.5 µM] (inactive)
O=C(Nc1ccc(F)cc1F)c1cnn(-c2ccc(F)cc2)c1-n1cccc1 | inactive | 
CN(C)/N=C/c1cc(Cl)cc([N+](=O)[O-])c1O | 15.8 µM (active) | 
Fc1ccc(CSc2nc(NCc3ccccc3)c3ccccc3n2)cc1 | inactive | 
COc1cccc(CNCc2c(C(=O)O)n(Cc3ccc(C)cc3)c3cc(C)ccc23)c1OC | inactive | 
Cc1nn(-c2ccc(F)cc2)c(-n2cccc2)c1C(=O)N1CCN(c2ccccc2)CC1 | inactive | 
Cc1ccc2oc3c(c(=O)c2c1)C(c1ccc([N+](=O)[O-])cc1)N(CCCN1CCOCC1)C3=O (stereo unspecified) | inactive | 
Cc1ccc(Cn2cc(CCC(=O)NCc3ccc(OC(C)C)cc3)c3ccccc32)cc1 | inactive | 
CCOC(=O)c1c(NC(C)=O)c2c3c(sc2n1Cc1c(C)cc(C)cc1C)CCCC3 | inactive | 
Oc1ccccc1/C=N/n1c(-c2cccs2)n[nH]c1=S | inactive | 
COc1ccc(-c2csc(NC(=O)CCCc3cccs3)n2)cc1 | inactive | 
Cc1ccc(C(=O)N2CCc3cc(CNC(=O)c4ccc(Br)cc4)ccc32)cc1 | inactive | 
COCCn1c(C)cc(C2=NNC(=Nc3ccc(F)cc3)SC2)c1C | inactive | 
COc1ccc(N2C(=O)CS(=O)(=O)C23C(=O)N(Cc2ccc(C)cc2)c2ccccc23)cc1Cl (stereo unspecified) | inactive | 

SMILES | Potency | activity, negative = inhibition
Cc1c(/C=N\NC(=O)c2cc3ccccc3o2)c2ccccc2n1C | 3.55 µM (active) | 
CN(Cc1ccccc1)S(=O)(=O)c1ccc(F)c(C(=O)Nc2cccc(Cl)c2Cl)c1 | inactive | 
COc1ccc(/C=C/C(=O)c2ccc(OC)cc2O)cc1 | 5.01 µM (active) | 
O=[N+]([O-])c1cc(Cl)cc(/C=N/NC(=S)Nc2cc(S(=O)(=O)N3CCOCC3)ccc2Cl)c1O | 3.16 µM (active) | 
COc1ccc(CNC(=O)COCc2cc(-c3cccs3)on2)cc1OC | inactive | 
CC(C)(C)c1ccc(NC(=O)NCc2ccco2)cc1 | inactive | 
CCOc1ccc(CNCc2c(C(=O)O)c(C)n(Cc3cccc(OC)c3)c2C)cc1OC | inactive | 
Cc1nn(-c2ccc(N3CCCCC3)nn2)c(C)c1CCC(=O)NCc1ccccc1F | inactive | 
C(=N/Nc1cc(N2CCOCC2)nc(N2CCOCC2)n1)/c1ccccc1 | inactive | 
COC(=O)CCCC1=CC2=CC(=O)C(C)(OC(=O)c3cccs3)C(=O)C2=CN1c1cccc(C#N)c1 (stereo unspecified) | 31.6 µM (active) | -5.58% [at 11.5 µM] (inactive)
Cc1ccc(NC(=O)c2cc3cc(C)ccc3n2C)cc1 | inactive | 
CC(C)CCN(C(=O)Nc1ccc(Cl)c(Cl)c1)C(C)c1cccs1 (stereo unspecified) | inactive | 
COc1cccc(-n2cc(C(=O)NCc3cccc(Cl)c3)c3ccccc3c2=O)c1 | inactive | 
CC(=O)c1ccc(NC(=O)CSc2c(C(C)C)cnc3c2c(=O)n(C)c(=O)n3C)cc1 | inactive | 
O=C(Nc1ccc(N2CCOCC2)cc1)c1ccc(-c2ccccc2[N+](=O)[O-])o1 | 2.24 µM (active) | 
Cc1ccc(Cl)cc1NC(=O)Cc1ccc(-n2c(C)nc3cccnc32)cc1 | inactive | 
Cc1nc2ccccc2nc(=O)c1NNc1ccc([N+](=O)[O-])cc1 | 11.2 µM (active) | 
COc1ccc(C2C(=O)N(C3CCCCC3)CC(=O)N2Cc2ccccc2Cl)cc1OC (stereo unspecified) | inactive | 
O=C(NCc1ccccc1)c1ccc2c(c1)nc1n2CCCCC1 | inactive | 
Cn1cc(/C=C/c2nc3ccccc3c(=O)n2-c2cccc([N+](=O)[O-])c2)c2ccccc21 | inactive | 
C=CCNC(=S)NNC(=O)c1cc(Cl)ccc1OC | inactive | 
Cc1cccc(-n2ccnc2SCC(=O)Nc2cccc3ccccc23)c1C | inactive | 
COc1ccc(/C=C2/SC(=O)N(CCCCCC(=O)Nc3ccccc3C(=O)O)C2=S)cc1 | 11.2 µM (active) | 
CCN1CCc2nc(NC(=O)c3cc(F)c(F)cc3Cl)sc2C1 | inactive | 
CCn1c2c(c(=O)n3ncc(C(=O)N4CCN(c5ccccc5)CC4)c13)CN(Cc1ccc(OC)cc1)CC2 | inactive | 

SMILES | Potency | activity, negative = inhibition
CCCCOc1ccc(Cn2c(=O)oc3ccc(C)cc32)cc1OC | inactive | 
CCOC(=O)c1c(C)nc2c(c1C)c(=O)oc1ccccc12 | inactive | 
Cc1ccc(N2NC(=O)/C(=C/C=C/c3ccco3)C2=O)cc1C | 10 µM (active) | 
CCCOc1ccc(N2CC(C(=O)Nc3ccccn3)CC2=O)cc1 (stereo unspecified) | inactive | 
COCCNC(=S)Nc1cc(S(=O)(=O)N2CCOCC2)ccc1N1CCCCC1 | 35.5 µM (active) | 
CN(Cc1ccccc1)c1ncnc2onc(-c3ccc(F)cc3)c12 | inactive | 
N#Cc1cc([N+](=O)[O-])ccc1Oc1cccc(/C=N/NC(=O)c2ccc(Cl)cc2)c1 | inactive | 
Cc1nc2ccc(S(=O)(=O)N(CC(=O)Nc3ccc(F)cc3)Cc3ccccc3)cc2s1 | inactive | 
CN=c1scc(-c2cc(OC)ccc2OC)n1/N=C/c1c(C)[nH]c2ccccc12 | 14.1 µM (active) | 
Cc1cc(C)cc(-n2c(SCC(=O)NCC3CCCO3)nc3c([nH]c4ccccc43)c2=O)c1 (stereo unspecified) | inactive | 
COc1ccc(S(=O)(=O)Nc2ccc(O)c(Sc3nc4ccccc4s3)c2)cc1 | inactive | 
O=C(/C=C/c1ccc(Cl)c([N+](=O)[O-])c1)c1ccc(O)cc1 | 15.8 µM (active) | 
Cc1cccc(C(=O)Nc2nnc(Cc3c[nH]c4ccccc34)s2)c1 | inactive | 
CCc1cccc(NC(=O)Cn2nc(CC)n3c(cc4cc(C)ccc43)c2=O)c1 | inactive | 
Cc1cccc(NC(=O)c2sc3nc4c(c(-c5ccco5)c3c2N)CCC4)c1 | 7.94 µM (active) | 
CC(=O)N1CCN(c2ccc(NCc3ccc(C(C)C)cc3)cc2)CC1 | 12.6 µM (active) | 
Cc1ccc(/C=N/NC(=O)CSc2ccccn2)o1 | inactive | 
COc1cc2nc(SCc3ccc(F)cc3)n3nc(CCn4c(C)nc5ccccc54)nc3c2cc1OC | inactive | 
CCCNC(=O)c1ccc(Cn2c(SCC(N)=O)nc3ccccc3c2=O)cc1 | inactive | 
COc1ccc(/C=C/NC(=O)Cc2ccc(OC)c(OC)c2)cc1 |  | -4.15% [at 11.5 µM] (inactive)
CCOC(=O)c1sc(=S)n(-c2cccc(OC)c2)c1N | inactive | 
CCOc1ccc(C(NC(=O)c2cc(OC)c(OC)c(OC)c2)c2cc(Cl)c3cccnc3c2O)cc1 (stereo unspecified) | inactive | 
COc1cc(/C=N/NC(=O)c2ccccc2)ccc1OS(=O)(=O)c1ccccc1 | inactive | 
O=C(CCC(=O)c1cccs1)NCc1ccccc1 | inactive | 
Oc1ccc(N=Cc2sc3ccccc3c2Cl)cc1 | 7.08 µM (active) | 

SMILES | Potency | activity, negative = inhibition
COc1ccc(-c2nc3sc(CCNS(=O)(=O)c4ccc(F)c(C)c4)c(C)n3n2)cc1 | inactive | 
O=C(Nc1ccccc1Cl)N1CCC(CN2CCCCC2)CC1 | inactive | 
CCOC(=O)Cc1csc(NC(=O)Nc2ccccc2)n1 | inactive | 
COc1ccc(NC(=O)N2CCCn3nc(C)cc32)cc1OC | inactive | 
Cc1cccc(C)c1Nc1c(-c2ccccc2O)nc2ncccn12 | inactive | 
CCOCCc1nn2c(=O)cc(COC(=O)CNC(=O)c3ccc(C(C)(C)C)cc3)nc2s1 | inactive | 
COc1ccccc1-c1noc(-c2ccc(NCc3ccccc3)c([N+](=O)[O-])c2)n1 | inactive | 
CCC(C)NC(=O)C1c2ccccc2Oc2ccccc21 (stereo unspecified) | inactive | 
COC(=O)c1ccc2c(c1)N(CC(=O)Nc1ccc(C)c(C)c1)C(=O)c1ccccc1S2 | inactive | 
O=C(COc1ccccc1)OCc1cc(=O)n2nc(-c3cccs3)sc2n1 | inactive | 
CC(C)Oc1ccc(NC(=O)c2cc3ccccc3o2)cc1 | inactive | 
CCN(CC)C(=O)C(=O)Nc1cccc(Br)c1 | inactive | 
O=C(CCS(=O)(=O)c1ccccc1)N(Cc1cccnc1)c1nc2c(F)cccc2s1 | inactive | 
CCOC(=O)Cc1csc(NC(=O)CSc2nc(C)cc(=O)[nH]2)n1 | 28.2 µM (active) | 
Cc1ccc2nc(CNC(=O)c3ccccc3)[nH]c2c1 | inactive | 
CCCCN(C)c1nnc(NC(=O)Nc2ccc(Br)c(C)c2)s1 | inactive | 
COc1ccccc1CN1CCC(CNC(=O)c2cnn(-c3cccc(Cl)c3)c2C2CCN(C(=O)OC(C)(C)C)CC2)CC1 | inactive | 
O=C(CCl)NNc1cccc(Cl)n1 | 14.1 µM (active) | 
Cc1cccc(N2CCN(S(=O)(=O)c3ccc4[nH]c5c(c4c3)CCCCC5)CC2)c1C | inactive | 
CCOC(=O)CNC(=O)c1cc2c(=O)n3cccc(C)c3nc2s1 | inactive | 
O=C(Cn1cnc2c(oc3ccccc32)c1=O)Nc1ccc(OC(F)(F)F)cc1 | inactive | 
Cc1c(NC(=O)/C=C/C(=O)O)cccc1[N+](=O)[O-] | inactive | 
Cc1ccnc(-n2sc3ccccc3c2=O)n1 | 14.1 µM (active) | 
CCc1ccccc1NC(=O)c1ccc(F)c(S(=O)(=O)NC2CCCCCC2)c1 | inactive | 
COc1ccccc1CNC(=O)Cn1nc(C)c2nn(-c3ccc(Cl)cc3)c(C)c2c1=O | inactive | 
